# Experimental data from PubChem BioAssay (NCI).
# Several values for one entry are separate records, joined by “and”; a condition that tells them apart may be missing. Equal values may be shown once. This is part of a sample that, as a whole, favours compounds with a hit. Of some 83,000 tested, about 20% had one in any assay.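 Activity criterion: percent growth below 10, measured after cells in 96-well plates were exposed to a single compound concentration for 48 hours.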 Activity calls are given as the source filed them.
# How the values were obtained:
# Assay in all cases: NCI-60 one-dose screen, 48 h (100 = growth as untreated, 0 = no growth, -100 = all killed)
# [1] = tested on: NCI-H23 lung
# [2] = tested on: NCI-H226 lung
# [3] = tested on: NCI-H322M lung
# [4] = tested on: NCI-H460 lung
# [5] = tested on: HOP-92 NSCLC
# [6] = tested on: NCI-H522 lung
# [7] = tested on: A549/ATCC NSCLC
# [8] = tested on: 786-0 renal
# [9] = tested on: COLO 205 colon; settings: 10 µM unless noted
# [10] = tested on: HOP-62 NSCLC; settings: 10 µM unless noted
smiles,measurement,setting,value
COc1ccc(Cl)cc1C(=O)NCCc1ccc(S(=O)(=O)NC(=O)NC2CCCCC2)cc1,growth,[1]; 10 µM,103% (inactive) and 104% (inactive)
same,growth,[1]; 100 µM,81.8% (inactive)
same,growth,[2]; 10 µM,101% (inactive) and 97.4% (inactive)
same,growth,[2]; 100 µM,62.4% (inactive)
same,growth,[3]; 10 µM,96.2% (inactive)
same,growth,[3]; 100 µM,88.5% (inactive)
same,growth,[4]; 10 µM,103% (inactive) and 114% (inactive)
same,growth,[4]; 100 µM,72.2% (inactive)
same,growth,[5]; 10 µM,74% (inactive) and 95.5% (inactive)
same,growth,[5]; 100 µM,63.6% (inactive)
same,growth,[6]; 10 µM,97% (inactive)
same,growth,[6]; 100 µM,54.1% (inactive)
same,growth,[7]; 10 µM,99.8% (inactive) and 103% (inactive)
same,growth,[7]; 100 µM,57.9% (inactive)
same,growth,[8]; 10 µM,107% (inactive) and 98.6% (inactive)
same,growth,[8]; 100 µM,75.5% (inactive)
same,growth,[9],117% (inactive) and 112% (inactive)
O=Nc1ccc(O)cc1,growth,[1]; 10 µM unless noted,78.9% (inactive) and 94.9% (inactive)
same,growth,[2]; 10 µM unless noted,95.5% (inactive) and 109% (inactive)
same,growth,[3]; 10 µM unless noted,104% (inactive) and 97.4% (inactive)
same,growth,[10],101% (inactive) and 97.3% (inactive)
same,growth,[4]; 10 µM unless noted,109% (inactive) and 96.9% (inactive)
same,growth,[5]; 10 µM unless noted,90.4% (inactive) and 101% (inactive)
same,growth,[6]; 10 µM unless noted,87.8% (inactive) and 78.5% (inactive)
same,growth,[7]; 10 µM unless noted,99% (inactive) and 93.9% (inactive)
same,growth,[8]; 10 µM unless noted,98.2% (inactive) and 110% (inactive)
same,growth,[9],104% (inactive) and 111% (inactive)
CCOc1ccc(Nc2c3ccccc3nc3ccccc23)cc1,growth,[1]; 10 µM unless noted,92.1% (inactive) and 36.3% (inactive) and 18.6% (inactive)
same,growth,[2]; 10 µM unless noted,-12.9% (active) and 19.1% (inactive)
same,growth,[3]; 10 µM unless noted,99.3% (inactive) and 44.4% (inactive) and 38.3% (inactive)
same,growth,[10],92.5% (inactive) and 37.1% (inactive) and 42.1% (inactive)
same,growth,[4]; 10 µM unless noted,93.6% (inactive) and 3.2% (active) and 4.66% (active)
same,growth,[5]; 10 µM unless noted,72.2% (inactive) and -5.95% (active) and -4.39% (active)
same,growth,[6]; 10 µM unless noted,10.1% (inactive) and 35.9% (inactive)
same,growth,[7]; 10 µM unless noted,87.5% (inactive) and 12.3% (inactive) and 21% (inactive)
same,growth,[8]; 10 µM unless noted,84.8% (inactive) and 30.1% (inactive) and 43.7% (inactive)
same,growth,[9],103% (inactive) and -11.2% (active) and 24.5% (inactive)
Nc1ccc(N=Nc2ccc(S(=O)(=O)O)cc2)cc1S(=O)(=O)O,growth,[1]; 10 µM unless noted,95.6% (inactive) and 99.8% (inactive)
same,growth,[2]; 10 µM unless noted,110% (inactive) and 99.8% (inactive)
same,growth,[3]; 10 µM unless noted,104% (inactive) and 110% (inactive)
same,growth,[10],118% (inactive) and 101% (inactive)
same,growth,[4]; 10 µM unless noted,103% (inactive) and 96.2% (inactive)
same,growth,[5]; 10 µM unless noted,90.9% (inactive) and 72% (inactive)
same,growth,[6]; 10 µM unless noted,91% (inactive) and 96.3% (inactive)
same,growth,[7]; 10 µM unless noted,95.1% (inactive) and 103% (inactive)
same,growth,[8]; 10 µM unless noted,104% (inactive) and 106% (inactive)
same,growth,[9],125% (inactive) and 119% (inactive)
CC(O)(CC(=O)CC(=O)c1ccccc1)c1ccccc1 (configuration not stated),growth,[1]; 10 µM unless noted,102% (inactive) and 87.4% (inactive)
same,growth,[2]; 10 µM unless noted,93.9% (inactive) and 86% (inactive)
same,growth,[3]; 10 µM unless noted,116% (inactive) and 105% (inactive)
same,growth,[10],106% (inactive) and 99.2% (inactive)
same,growth,[4]; 10 µM unless noted,94.2% (inactive) and 101% (inactive)
same,growth,[5]; 10 µM unless noted,100% (inactive) and 94.7% (inactive)
same,growth,[6]; 10 µM unless noted,90.9% (inactive) and 96.4% (inactive)
same,growth,[7]; 10 µM unless noted,103% (inactive) and 97.4% (inactive)
same,growth,[8]; 10 µM unless noted,101% (inactive) and 106% (inactive)
same,growth,[9],127% (inactive)
NC(=S)NN=C1CCC(C2CCCCC2)CC1 (configuration not stated),growth,[1]; 10 µM unless noted,103% (inactive) and 94.1% (inactive)
same,growth,[2]; 10 µM unless noted,89.1% (inactive) and 73% (inactive)
same,growth,[3]; 10 µM unless noted,95.9% (inactive) and 88.2% (inactive)
same,growth,[10],113% (inactive) and 111% (inactive)
same,growth,[4]; 10 µM unless noted,106% (inactive) and 108% (inactive)
same,growth,[5]; 10 µM unless noted,95.7% (inactive) and 92.3% (inactive)
same,growth,[6]; 10 µM unless noted,52.2% (inactive) and 47.2% (inactive)
same,growth,[7]; 10 µM unless noted,94% (inactive) and 99.5% (inactive)
same,growth,[8]; 10 µM unless noted,96.7% (inactive) and 91.9% (inactive)
same,growth,[9],102% (inactive) and 95% (inactive)
O=C(O)CCCCc1ccc([N+](=O)[O-])cc1,growth,[1]; 10 µM unless noted,99.6% (inactive) and 101% (inactive)
same,growth,[2]; 10 µM unless noted,120% (inactive) and 108% (inactive)
same,growth,[3]; 10 µM unless noted,112% (inactive) and 96.7% (inactive)
same,growth,[10],103% (inactive)
same,growth,[4]; 10 µM unless noted,96.1% (inactive) and 120% (inactive)
same,growth,[5]; 10 µM unless noted,77.5% (inactive) and 83.8% (inactive)
same,growth,[6]; 10 µM unless noted,91.7% (inactive) and 103% (inactive)
same,growth,[7]; 10 µM unless noted,97.6% (inactive) and 102% (inactive)
same,growth,[8]; 10 µM unless noted,102% (inactive) and 96.1% (inactive)
same,growth,[9],115% (inactive) and 113% (inactive)
N#C/C(=C1C=C/C(=N/O)C(Br)=C/1)c1ccccc1,growth,[1]; 10 µM unless noted,78.3% (inactive)
same,growth,[2]; 10 µM unless noted,32% (inactive)
same,growth,[3]; 10 µM unless noted,42.4% (inactive)
same,growth,[10],16.3% (inactive)
same,growth,[4]; 10 µM unless noted,8.25% (active)
same,growth,[5]; 10 µM unless noted,-6.62% (active)
same,growth,[6]; 10 µM unless noted,-43.3% (active)
same,growth,[7]; 10 µM unless noted,27.6% (inactive)
same,growth,[8]; 10 µM unless noted,20% (inactive)
same,growth,[9],83.2% (inactive)
